Measured values reported in PubChem BioAssay (NCATS).
Inconclusive results are not listed. A call without a number means that no potency is given here. A number with no mark means an inactive call. Active and inactive are the calls of the source. The call rests on the fitted dose curve; in most records, active means well fitted curve in the direction sought with a large enough effect; inconclusive means small, poorly fitted or top-dose-only effect, or another doubt; inactive means no such curve, though single readings can be large; an effect the other way counts as inactive or inconclusive.

Key:
KB-3-1 = test: Cytotoxic Profiling of Annotated Libraries Using Quantitative High-Throughput Screening (AID 1296008); conditions: Five cell lines viability, CellTiter-Glo ATP luminescence, 48-72 h; max response: hits give low values; further: nearly all actives have a fitted effect of over 60% in size
Outline: (§1)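 Compounds were pin-transferred onto cells and incubated 48 or 72 hr at 37 degree Celsius, 95% humidity. CellTiter-Glo was added, plates sat 10 min at room temperature, then ATP-coupled luminescence was imaged as the viability read-out.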

NIH3T3 = test: as above; conditions: Five cell lines viability, CellTiter-Glo ATP luminescence, 48-72 h; max response: hits give low values
Outline: as §1

MCC-13 = test: qHTS assay to identify novel small-molecules to repurpose for Merkel cell carcinoma treatment (AID 1296009); conditions: MCC and control cell lines, CellTiter-Glo viability, 72 h; series mostly up to 46 µM; further: nearly all actives have a fitted effect of over 60% in size
Outline: (§2)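 Viability readout: ATP luminescence (CellTiter-Glo) after 72 hr drug exposure at 37 degree celsius. Dose-response format was 8 points for NPC and 11 points for MIPE; data normalized to in-plate controls.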

MCC-26 = test: as above; conditions: MCC and control cell lines, CellTiter-Glo viability, 72 h; series mostly up to 46 µM
Outline: as §2

MKL-1 = test: as above; conditions: MCC and control cell lines, CellTiter-Glo viability, 72 h; series mostly up to 46 µM
Outline: as §2

MKL-2 = test: as above; conditions: MCC and control cell lines, CellTiter-Glo viability, 72 h; series mostly up to 46 µM
Outline: as §2

UISO = test: as above; conditions: MCC and control cell lines, CellTiter-Glo viability, 72 h; series mostly up to 46 µM
Outline: as §2

WaGa = test: as above; conditions: MCC and control cell lines, CellTiter-Glo viability, 72 h; series mostly up to 46 µM
Outline: as §2

C33A = test: Primary qHTS to identify gynecologic anti-cancer compounds using libraries of approved drugs and bioactive compounds (AID 1345084); conditions: Gynecologic cancer cell panel viability, ATPlite luminescence, 48 h; series mostly up to 57.5 µM; further: nearly all actives have a fitted effect of over 55% in size
Outline: (§3)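 Cells, 1,000 per well, were allowed to settle for 16 h at 37 C before compound addition. Five concentrations were tested for 48 h, and viability was read by ATPlite luminescence after 15 min at room temperature.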

CAOV3 = test: as above; conditions: Gynecologic cancer cell panel viability, ATPlite luminescence, 48 h; series mostly up to 57.5 µM
Outline: as §3

CASKI = test: as above; conditions: Gynecologic cancer cell panel viability, ATPlite luminescence, 48 h; series mostly up to 57.5 µM
Outline: as §3

Es-2 = test: as above; conditions: Gynecologic cancer cell panel viability, ATPlite luminescence, 48 h; series mostly up to 57.5 µM
Outline: as §3

HeLa = test: as above; conditions: Gynecologic cancer cell panel viability, ATPlite luminescence, 48 h; series mostly up to 57.5 µM
Outline: as §3

Hek293T = test: as above; conditions: Gynecologic cancer cell panel viability, ATPlite luminescence, 48 h, control line for the selectivity index; series mostly up to 57.5 µM
Outline: as §3

JEG-3 = test: as above; conditions: Gynecologic cancer cell panel viability, ATPlite luminescence, 48 h; series mostly up to 57.5 µM
Outline: as §3

OV90 = test: as above; conditions: Gynecologic cancer cell panel viability, ATPlite luminescence, 48 h; series mostly up to 57.5 µM
Outline: as §3

PA-1 = test: as above; conditions: Gynecologic cancer cell panel viability, ATPlite luminescence, 48 h; series mostly up to 57.5 µM
Outline: as §3
Potency means the concentration at half of the fitted maximal effect.

Row | SMILES | max response (KB-3-1) | max response (NIH3T3) | Potency (MCC-13) | Potency (MCC-26) | Potency (MKL-1) | Potency (MKL-2) | Potency (UISO) | Potency (WaGa) | Potency (C33A) | Potency (CAOV3) | Potency (CASKI) | Potency (Es-2) | Potency (HeLa) | Potency (Hek293T) | Potency (JEG-3) | Potency (OV90) | Potency (PA-1) | Potency (KB-3-1) | Potency (NIH3T3)
1 | CC(C)(C)NC[C@H](O)COc1nsnc1N1CCOCC1 | 0.822% | -2.25% | inactive | inactive | inactive | inactive | inactive | inactive | inactive | inactive | inactive | inactive | inactive | inactive | inactive | inactive | inactive |  | 
2 | CCN1/C(=C/C=C/c2sc3ccccc3[n+]2CC)Sc2ccccc21 |  |  | 3.26 µM (active) | 5.8 µM (active) | 0.366 µM (active) | 0.058 µM (active) | 0.366 µM (active) | 0.82 µM (active) | 2.51 µM (active) |  |  | 2.51 µM (active) | 0.891 µM (active) | 2 µM (active) |  | 2.24 µM (active) | 1.41 µM (active) | 7.31 µM (active) | 1.84 µM (active)
3 | CC(C)Cc1ccc(CC(=O)O)cc1 | -9.62% | 2.82% | inactive | inactive | inactive | inactive | inactive | inactive | inactive |  | inactive | inactive | inactive | inactive | inactive | inactive | inactive |  | 
4 | CC(=O)NCCCCCC(=O)O | 0.772% | -7.1% | inactive | inactive | inactive | inactive | inactive | inactive | inactive |  | inactive | inactive | inactive | inactive | inactive | inactive | inactive |  | 
5 | Cc1ccc(-c2ncc(Cl)cc2-c2ccc(S(C)(=O)=O)cc2)cn1 | -5.38% | -3.08% | inactive | inactive | inactive | inactive | inactive | inactive | inactive |  | inactive | inactive | inactive | inactive | inactive | inactive |  |  | 
6 | COc1cc(C(=O)NCc2ccc(OCCN(C)C)cc2)cc(OC)c1OC | -11.1% | -0.23% | inactive | inactive | inactive | inactive | inactive | inactive | inactive |  | inactive | inactive | inactive | inactive | inactive | inactive | inactive |  | 
7 | CCCCCCCC/C=C\CCCCCCCCN | -6.06% | -3% | inactive | inactive | inactive | inactive | inactive | inactive | inactive |  | inactive | inactive | inactive | inactive | inactive | inactive | inactive |  | 
8 | Cc1nc(-c2ccc(Cl)cc2)oc1COC(C)(C)C(=O)O | -5.49% | 1.1% | inactive | inactive | inactive | inactive | inactive | inactive | inactive | inactive | inactive | inactive | inactive | inactive | inactive |  | inactive |  | 
9 | C#C[C@]1(O)CC[C@H]2[C@@H]3CCC4=CC(=O)CC[C@@H]4[C@H]3CC[C@@]21CC | -1.4% | -3.66% | inactive | inactive | inactive | inactive | inactive | inactive | inactive |  | inactive | inactive | 3.55 µM (active) | inactive | inactive | inactive |  |  | 
10 | CCN(CC)CCNC(=O)c1cc(Br)c(N)cc1OC | -23.2% | -9.42% | inactive | inactive | inactive | inactive | inactive | inactive | inactive | inactive | inactive | inactive | inactive | inactive | inactive |  | inactive |  | 
11 | CCCCC(CC)COC(=O)/C=C/c1ccc(OC)cc1 (configuration not stated) | 15% | -7.17% | inactive | inactive | inactive | inactive | inactive | inactive | inactive | inactive | inactive | inactive | inactive | inactive | inactive | inactive | inactive |  | 
12 | O=[N+]([O-])c1cccc(S(=O)(=O)NCCNS(=O)(=O)c2cccc([N+](=O)[O-])c2)c1 | 2.2% | -4.18% | inactive | inactive | inactive | inactive | inactive | inactive | inactive |  | inactive | inactive | inactive | inactive | inactive | inactive | inactive |  | 
13 | Nc1nc(N)c(-c2ccccc2)s1 | -0.967% | 2.51% | inactive | inactive | inactive | inactive | inactive | inactive | inactive |  | inactive | inactive | inactive | inactive | inactive | inactive |  |  | 
14 | O=S(c1cc(Cl)cc(Cl)c1O)c1cc(Cl)cc(Cl)c1O | -2.92% | 1.36% | inactive | inactive | inactive | inactive | inactive |  | inactive | inactive | inactive | inactive | inactive | inactive | inactive | inactive | inactive |  | 
15 | O=C(O)CCC(=O)Nc1ccc(S(=O)(=O)Nc2nccs2)cc1 | 14.8% | -7.15% | inactive | inactive | inactive | inactive | inactive | inactive | inactive |  | inactive | inactive | inactive | inactive | inactive | inactive | inactive |  | 
